Results reported in PubChem BioAssay (EPA / NIEHS).
The source holds several records for some structures; these can differ, active in one and inactive in another. Calls of active or inactive are those of the source. Rule for the calls: active = hit-call score of the fitted dose curve at least 0.9, where 1 is the maximum; inactive = score below 0.9.

Key:
[1] = read-out: Human Leukocyte Antigen - DR isotype (HLADR), HLA-DRA (gene 3122); assay: BSK_CASM3C_HLADR: BioMAP Diversity Plus: CASM3C Assay for Human Leukocyte Antigen - DR isotype (HLADR) Biomarker Activity (AID 2283043); conditions: primary human coronary artery smooth muscle cells; actives raise or lower the signal;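 note: cell-surface HLA-DR protein level quantified by ELISA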
[2] = read-out: Macrophage colony-stimulating factor (MCSF), CSF1 (gene 1435); assay: BSK_CASM3C_MCSF: BioMAP Diversity Plus: CASM3C Assay for Macrophage colony-stimulating factor (MCSF) Biomarker Activity (AID 2283044); conditions: primary human coronary artery smooth muscle cells; actives raise or lower the signal;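 note: M-CSF protein amount quantified by ELISA after 24 h exposure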
[3] = read-out: Low-density lipoprotein receptor (LDLR), LDLR (gene 3949); assay: BSK_CASM3C_LDLR: BioMAP Diversity Plus: CASM3C Assay for Low-density lipoprotein receptor (LDLR) Biomarker Activity (AID 2283045); conditions: primary human coronary artery smooth muscle cells; actives raise or lower the signal;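 note: LDLR protein level on the cell surface quantified by ELISA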
[4] = read-out: Monocyte Chemoattractant Protein-1 (MCP1), CCL2 (gene 6347); assay: BSK_CASM3C_MCP1: BioMAP Diversity Plus: CASM3C Assay for Monocyte Chemoattractant Protein-1 (MCP1) Biomarker Activity (AID 2283046); conditions: primary human coronary artery smooth muscle cells; actives raise or lower the signal;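 note: MCP-1 level quantified by ELISA 24 h after dosing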
[5] = read-out: Monokine induced gamma interferon (MIG), CXCL9 (gene 4283); assay: BSK_CASM3C_MIG: BioMAP Diversity Plus: CASM3C Assay for Monokine induced gamma interferon (MIG) Biomarker Activity (AID 2283048); conditions: primary human coronary artery smooth muscle cells; actives raise or lower the signal;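 note: MIG protein level measured by ELISA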
[6] = read-out: serum amyloid A (SAA), SAA1 (gene 6288); assay: BSK_CASM3C_SAA: BioMAP Diversity Plus: CASM3C Assay for serum amyloid A (SAA) Biomarker Activity (AID 2283049); conditions: primary human coronary artery smooth muscle cells; actives raise or lower the signal;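 note: SAA protein level quantified by ELISA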
[7] = BSK_CASM3C_SRB: Viability Assessment in the BioMAP Diversity Plus: CASM3C Assay (AID 2283050); conditions: primary human coronary artery smooth muscle cells;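 note: total protein by SRB staining as cytotoxicity measure in parallel cultures; cells exposed to compound for 24 h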
[8] = read-out: Thrombomodulin, THBD (gene 7056); assay: BSK_CASM3C_Thrombomodulin: BioMAP Diversity Plus: CASM3C Assay for Thrombomodulin Biomarker Activity (AID 2283051); conditions: primary human coronary artery smooth muscle cells; actives raise or lower the signal;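 note: thrombomodulin protein level measured by ELISA 24 h after dosing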
[9] = read-out: Tissue Factor, F3 (gene 2152); assay: BSK_CASM3C_TissueFactor: BioMAP Diversity Plus: CASM3C Assay for Tissue Factor Biomarker Activity (AID 2283052); conditions: primary human coronary artery smooth muscle cells; actives raise or lower the signal;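 note: cell surface tissue factor protein level read by ELISA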
[10] = BSK_CASM3C_Proliferation: Cell Proliferation Assessment in the BioMAP Diversity Plus: CASM3C Assay (AID 2283047); conditions: primary human coronary artery smooth muscle cells;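 note: sulforhodamine B total protein stain as relative cell number at 560 nm; sub-confluent cells exposed 48 h before staining; fitted both ways against DMSO so gain or loss of cell number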

ClC1=C(Cl)[C@]2(Cl)[C@@H]3[C@@H]4C[C@@H]([C@H]5O[C@@H]45)[C@@H]3[C@@]1(Cl)C2(Cl)Cl
outcome [1]: inactive | outcome [2]: inactive | outcome [3]: inactive | outcome [4]: inactive | outcome [5]: inactive | AC50 [6]: 0.468 µM (active) | outcome [7]: inactive | outcome [8]: inactive | outcome [9]: inactive

CC(c1ccc(O)cc1)(c1ccc(O)cc1)c1ccc(O)cc1
AC50 [1]: 4.44 µM (active) | AC50 [2]: 3.11 µM (active) | outcome [3]: inactive | AC50 [4]: 5.43 µM (active) | AC50 [10]: 27.2 µM (active) | AC50 [5]: 5.35 µM (active) | outcome [6]: inactive | AC50 [7]: 4.79 µM (active) | outcome [8]: inactive | outcome [9]: inactive

C=CC(=O)NCNC(=O)C=C
outcome [1]: inactive | outcome [2]: inactive | outcome [3]: inactive | outcome [4]: inactive | outcome [10]: inactive | outcome [5]: inactive | outcome [6]: inactive | outcome [7]: inactive | outcome [8]: inactive | outcome [9]: inactive

CN(C)CCO
outcome [1]: inactive | outcome [2]: inactive | outcome [3]: inactive | outcome [4]: inactive | outcome [10]: inactive | outcome [5]: inactive | outcome [6]: inactive | outcome [7]: inactive | outcome [8]: inactive | outcome [9]: inactive

CN(C)c1nc(=O)n(C2CCCCC2)c(=O)n1C
outcome [1]: inactive | outcome [2]: inactive | outcome [3]: inactive | outcome [4]: inactive | outcome [10]: inactive | outcome [5]: inactive | outcome [6]: inactive | outcome [7]: inactive | outcome [8]: inactive | outcome [9]: inactive

CC#Cc1cc(C)nc(Nc2ccccc2)n1
outcome [1]: inactive | outcome [2]: inactive | outcome [3]: inactive | outcome [4]: inactive | outcome [10]: inactive | outcome [5]: inactive | outcome [6]: inactive | outcome [7]: inactive | outcome [8]: inactive | outcome [9]: inactive

c1ccc(-c2ccccc2)cc1
outcome [1]: inactive | outcome [2]: inactive | outcome [3]: inactive | outcome [4]: inactive | outcome [10]: inactive | outcome [5]: inactive | outcome [6]: inactive | outcome [7]: inactive | outcome [8]: inactive | outcome [9]: inactive

CC(C)(O)C(=O)Nc1ccc([N+](=O)[O-])c(C(F)(F)F)c1
outcome [1]: inactive | outcome [2]: inactive | outcome [3]: inactive | outcome [4]: inactive | outcome [10]: inactive | outcome [5]: inactive | outcome [6]: inactive | outcome [7]: inactive | outcome [8]: inactive | outcome [9]: inactive

N#Cc1ccc(N(CC(N)=O)CC(F)(F)F)cc1C(F)(F)F
outcome [1]: inactive | outcome [2]: inactive | outcome [3]: inactive | AC50 [4]: 0.335 µM (active) | outcome [10]: inactive | outcome [5]: inactive | outcome [6]: inactive | outcome [7]: inactive | outcome [8]: inactive | outcome [9]: inactive

CCOC(=O)C(O)(c1ccc(Cl)cc1)c1ccc(Cl)cc1
outcome [1]: inactive | outcome [2]: inactive | outcome [3]: inactive | outcome [4]: inactive | AC50 [10]: 30 µM (active) | outcome [5]: inactive | outcome [6]: inactive | AC50 [7]: 29.5 µM (active) | AC50 [8]: 15 µM (active) | outcome [9]: inactive

CC1=C2C[C@H]3[C@@H](CC=C4C[C@@H](O)CC[C@@]43C)[C@@H]2CC[C@]12O[C@@H]1C[C@H](C)CN[C@H]1[C@H]2C
outcome [1]: inactive | outcome [2]: inactive | AC50 [3]: 2.8 µM (active) | outcome [4]: inactive | outcome [10]: inactive | outcome [5]: inactive | outcome [6]: inactive | outcome [7]: inactive | outcome [8]: inactive | outcome [9]: inactive

Oc1ccc(C(c2ccc(O)cc2)(C(F)(F)F)C(F)(F)F)cc1
outcome [1]: inactive | outcome [2]: inactive | outcome [4]: inactive | AC50 [10]: 20 µM (active) | outcome [5]: inactive | AC50 [6]: 37.6 µM (active) | AC50 [7]: 27.9 µM (active) | AC50 [8]: 29.2 µM (active) | outcome [9]: inactive

CCC(C)c1cc([N+](=O)[O-])cc([N+](=O)[O-])c1O (centres undefined)
AC50 [1]: 14.6 µM (active) | outcome [2]: inactive | outcome [3]: inactive | outcome [4]: inactive | AC50 [10]: 33.7 µM (active) | outcome [5]: inactive | outcome [6]: inactive | AC50 [7]: 30.2 µM (active) | outcome [8]: inactive | outcome [9]: inactive

Cc1cccc([N+](=O)[O-])c1
outcome [1]: inactive | outcome [2]: inactive | outcome [3]: inactive | outcome [4]: inactive | outcome [10]: inactive | outcome [5]: inactive | outcome [6]: inactive | outcome [7]: inactive | outcome [8]: inactive | outcome [9]: inactive

O=C(O)C(F)(F)C(F)(F)C(F)(F)C(F)(F)C(F)(F)C(F)(F)C(F)(F)C(F)(F)F
outcome [1]: inactive | outcome [2]: inactive | outcome [3]: inactive | outcome [4]: inactive | outcome [10]: inactive | outcome [5]: inactive | outcome [6]: inactive | outcome [7]: inactive | outcome [8]: inactive | AC50 [9]: 7.84 µM (active) | outcome [9]: inactive

Cc1ccccc1CO[C@@H]1C[C@@]2(C(C)C)CC[C@]1(C)O2
outcome [1]: inactive | outcome [2]: inactive | outcome [3]: inactive | outcome [4]: inactive | outcome [10]: inactive | outcome [5]: inactive | outcome [6]: inactive | outcome [7]: inactive | outcome [8]: inactive | outcome [9]: inactive
